Results published in PubChem BioAssay AID602123 (The Scripps Research Institute Molecular Screening Center, 2011).
In all, about 360,000 compounds went through this assay and about 1,500 (0.42%) were called active. The list comes from a sample in which actives are over-represented; it also holds similar structures and randomly drawn compounds. Unmarked numbers belong to inactive results. Rule as the data show it: active = inhibition above about 13% (passing the limit was not always enough); inactive = the rest.

These compounds were tested against Lon protease (Escherichia coli (strain K12)) (UniProt P0A9M0) (assay: E. coli eLon protease inhibition – biochemical, fluorescence polarization, primary screen (AID 602123;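 also: 0% = enzyme with probe and DMSO and 100% = no enzyme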)). Settings: purified E. coli Lon protease, at 7.94 µM, stronger effect = higher value.
Lon protease (Escherichia coli (strain K12)), sequence (P0A9M0 whole entry, looked up): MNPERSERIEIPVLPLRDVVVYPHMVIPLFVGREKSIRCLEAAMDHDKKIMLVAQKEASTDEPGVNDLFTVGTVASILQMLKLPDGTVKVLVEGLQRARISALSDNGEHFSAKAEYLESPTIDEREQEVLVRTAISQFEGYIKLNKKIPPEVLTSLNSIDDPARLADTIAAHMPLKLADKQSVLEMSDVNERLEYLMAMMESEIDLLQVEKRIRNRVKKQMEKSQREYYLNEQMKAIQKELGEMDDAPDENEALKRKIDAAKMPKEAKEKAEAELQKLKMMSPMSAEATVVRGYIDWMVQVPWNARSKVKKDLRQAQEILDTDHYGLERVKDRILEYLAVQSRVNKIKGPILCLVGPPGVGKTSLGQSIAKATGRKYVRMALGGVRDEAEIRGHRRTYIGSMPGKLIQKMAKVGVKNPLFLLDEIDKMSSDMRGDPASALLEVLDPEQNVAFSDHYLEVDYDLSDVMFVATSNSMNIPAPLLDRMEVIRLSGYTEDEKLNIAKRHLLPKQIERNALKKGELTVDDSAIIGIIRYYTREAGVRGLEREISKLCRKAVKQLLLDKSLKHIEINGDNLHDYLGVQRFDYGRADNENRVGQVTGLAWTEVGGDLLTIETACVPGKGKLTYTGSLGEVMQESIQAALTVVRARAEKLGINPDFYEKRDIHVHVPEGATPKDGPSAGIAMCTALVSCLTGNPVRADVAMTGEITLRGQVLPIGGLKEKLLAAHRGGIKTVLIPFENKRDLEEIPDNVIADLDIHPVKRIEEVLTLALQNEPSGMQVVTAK

Compound	inhibition
O=C(CNC(=O)c1ccccc1F)OCC(=O)c1c[nH]c2ccccc12	-11.7%
O=C(CN1CCN(S(=O)(=O)c2cccc(Cl)c2)CC1)N1CCCCC1	-0.39%
O=C1C(C=NCC2CCCO2)=C(O)c2ccccc21 (stereo not given)	3.5%
CCN1CCN(C(=O)CN(C)S(=O)(=O)c2ccc3ccccc3c2)CC1	-4.47%
COc1ccc(CCNC(=O)Nc2ccc3c(c2)c(=O)n(C)n3C)cc1OC	7.25%
CCOC(=O)N1CCN(C(=O)c2cn(C)c3ccc(S(=O)(=O)N(CC)CC)cc3c2=O)CC1	1.34%
CCC(C)c1ccc(NC(=S)NCc2ccccn2)cc1 (stereo not given)	0.44%
COc1ccc(Nc2nc(-c3cccnc3)nc3ccccc23)cn1	51.2% (active)
O=C(CCS(=O)(=O)c1ccccc1)NC1CCCC1	0.44%
COc1ccc(NC(=O)CC2C(=O)OCC3CCCCN32)cc1Cl (stereo not given)	1.67%
CCCCOCCCNC(=O)C[C@@H]1C[C@@]2(C(=O)OC)CCCCC=C2N(CCC2=CCCCC2)C1=O	14.4% (active)
C=CCSc1ccc(S(=O)(=O)N2CCN(C)CC2)cn1	2.87%
Cc1ccc(Cc2c(-c3ccco3)nc3ccc(Cl)cn23)cc1	-7.56%
CC1=NN(C(=O)CCc2ccccc2O)C(O)(C(F)(F)F)C1 (stereo not given)	18.2% (active)
CCOC(=O)NC(=O)C(=CNc1cccc(OC)c1)C(=O)NC(=O)OCC	-2.26%
COc1ccc(NC(=O)CSc2nnc(Cc3ccccc3)c(=O)n2N)cc1	1.33%
COc1ccc(COC(=O)N/N=C(\C)CC(=O)Nc2ccc(Cl)cc2)cc1	9.08%
O=C(C1CCN(S(=O)(=O)Cc2ccccc2)CC1)N1CCCc2ccccc21	-0.35%
CCCc1cc(=O)[nH]c(SCC(=O)Nc2ccc(S(=O)(=O)N3CCCC3)cc2)n1	-14.4%
CCCSc1ccc([C@H]2N[C@@](Cc3ccccc3)(C(=O)OC)[C@H]3C(=O)N(C)C(=O)[C@@H]23)cc1	22.2% (active)
COc1cc(Cl)c(C)cc1NC(=O)CSc1nnc(-c2ccco2)n1CC(C)C	-5.33%
COCc1cc(C(C)=O)ccc1OC	-3.49%
CC(=O)N1CC(C)c2scc(C)[n+]2-c2ccccc21 (stereo not given)	20.3%
COc1ccc(C2c3ccc(O)cc3Oc3ncn(CCCO)c(=N)c32)cc1OC (stereo not given)	58.2% (active)
C[C@H]1CN([C@@H](C)CO)C(=O)CCCn2cc(nn2)CO[C@@H]1CN(C)S(=O)(=O)c1ccc(-n2cccn2)cc1	7.06%
